For 48 compounds, Potency results are on record in PubChem BioAssay AID686971 (National Center for Advancing Translational Sciences (NCATS), 2013).

About 7,500 (2.1%) of roughly 360,000 compounds were called active. Where a call stands in place of a potency, no number is given. Another 8% or so got no clear call; they are omitted. The sample holds actives, similar compounds and a random draw of the others, so the mix is not that of the screen. Calls come from the whole dose curve; as a rule, active = well fitted cell-killing curve with a large enough effect; inconclusive = small, poorly fitted or top-dose-only effect, or effect the other way, or another doubt; inactive = no such curve, though single readings can be large or run the other way.
Potency is the fitted concentration of half-maximal effect.

This experiment in a line: qHTS for induction of synthetic lethality in tumor cells producing 2HG: qHTS for the HT-1080-IDH1KD cell line. The conditions noted are these: HT-1080 IDH1 knockdown viability, ATP luminescence, 48 h; series mostly up to 46.1 µM. From the text:
Unbiased genomic sequencing for 22 glioma genomes found recurrent mutation of IDH1 on chromosome 2q33, a gene encoding the cytosolic isoform of IIDH1 associated with the tri-carboxylic acid cycle (TCA) that catalyzes the oxidative decarboxylation of isocitrate, yielding alpha-ketoglutarate and CO2 via NADP+ to NADPH conversion. Subsequent studies confirmed the recurrent IDH mutations in up to 70% of secondary gliomas and in 10% of AML cases. In addition, the somatic mutation of cancer-associated IDH1 is a point mutation resulting in various amino-acid substituents at Arginine132 (IDH1 R132), a key residue found in the enzyme's active site that when mutated, results in the loss-of-function in metabolizing isocitrate but confers a gain-of-function to produce the oncometabolite 2-hydroxyglutarate (2HG). This in effect defines IDH1 as an oncogene and provides an extraordinary opportunity to discover chemical probes against mutant IDH1 that may translate into much needed new therapies for glioma and AML patients.
This assay aims to perform a synthetic-lethal screen for chemical probes specific for 2HG-producing tumor cells using matched paired cell lines (1) HT-1080-NT fibrosarcoma cell line that overproduces 2HG and (2) HT-1080-IDH1KD cell line which has IDH1 expression knocked-down. Desirable compounds are toxic to the NT fibrosarcoma cell line but not to the IDH1KD cell line. The data in this AID corresponds to the results of the qHTS against the HT-1080 IDH1KD cell line.
[1] Dang L, Jin S, Su SM. IDH mutations in glioma and acute myeloid leukemia. Trends of Mol Med. 2010; 16(9): 387-97.
[2] Dang L et al. Cancer-associated IDH1 mutations produce 2-hydroxyglutarate. Nature. 2010; 465(7300):966.
Molecular Libraries Probe Production Centers Network [MLPCN]
NIH Chemical Genomics Center [NCGC]
Assay Submitter (PI): Lenny Dang Ph.D., Agios Pharmaceuticals
Suspensions of trypsinized HT-1080-IDH1KD cells were dispensed into white, tissue culture-treated, solid 1536-well plates at 5uL/well (750 cells/well final concentration) in RPMI medium supplemented with 5% FBS. Plates were incubated at 37 degrees C for 2 hours, after which 23 nL of compounds or DMSO were delivered to each well using a pin tool. Plates were then incubated at 37 degrees C for an additional 48 hours. CellTiter-Glo viability reagent (Promega) was dispensed into wells (2.5uL/well) and incubated at room temperature for 10 minutes. The plates were measured on a PerkinElmer ViewLux plate reader for luminescent signal (clear filter, 1 sec exp.). DMSO-treated control wells and media-only (no cells) control wells were used to normalize %Activity of identified toxic compounds; DMSO-treated wells corresponded to 0%Activity (100% viability), while media-only controls were used to normalize 100%Activity (0% viability). To minimize variability between cell lines, both HT-1080-NT and HT-1080-IDH1KD lines were dispensed and treated with identical compound series in single batches.
Concentration-response curves were fitted to the signals arising from the resulting luminescence. The concentration-effect curves were then classified based on curve quality (r2), response magnitude and degree of measured activity, and compounds were subsequently categorized based on their curve class.
With `N#CCCN(C(=O)Nc1ccc(Cl)c(Cl)c1)C1CCCCC1`, the Potency entry is “inactive”. For `CCCCN1CC(N2CCN(Cc3cccc(C)c3)CC2)CS1(=O)=O` (stereo not drawn), the Potency entry is “inactive”. The value for `CCCc1ccc(S(=O)(=O)N2CCN(C(=O)c3cc(C)on3)CC2)cc1` was “inactive”; that for `O=C(Nc1ccccc1Cl)/C(Cl)=C(\Cl)S(=O)c1ccccc1` (stereo not drawn) was 6.51 µM (active). The value for `O=C(COC(=O)COc1cc(Cl)c(Cl)cc1Cl)NC1CC1` was “inactive”; that for `Cc1cccc(CN2CCN(C3CN(Cc4cn(Cc5cc(C)cc(C)c5)nn4)S(=O)(=O)C3)CC2)c1` (stereo not drawn) was “inactive”. For `CSc1ncnc2c1ncn2CCCNCc1cccs1`, the Potency entry was “inactive”. As to `CCOC(=O)C(C(=O)OCC)C(C#N)c1ccccc1` (stereo not drawn), the Potency entry is “inactive”.

With `COc1c(C)cc(C(O)c2ncc(-c3cccc(C(F)(F)F)c3)[nH]2)cc1C` (stereo not drawn), the Potency entry is “inactive”. The result for `COc1ccc(C(C(O)C(=O)c2c[nH]c3ccccc23)N2CCN(c3ccccc3)CC2)cc1` (stereo not drawn) reads “inactive”. Regarding `CCCNC(=O)C1(C)CCCN(C(=O)c2oc3ccccc3c2C)C1` (stereo not drawn), the Potency result was “inactive”. The result for `O=C(CSc1nnc(-c2ccccn2)n1-c1ccccc1)Nc1ccc2c(c1)OCO2` reads 23.1 µM (active); that for `N#Cc1ccc(-c2ccc3nccn3c2)cc1`, “inactive”; that for `C[C@H](NC(=O)[C@@H]1CCCN1C(=O)[C@@H]1CCCN1C(=O)c1ccccc1)c1ccccc1`, “inactive”. Turning to `COc1ccc(C(=O)Nc2ccccc2C(=O)N/N=C/c2ccc(O)c(OC)c2)cc1`, the Potency is 6.51 µM (active).

As for `CCCCCCCCn1c2c(c(=N)c3c1CCC3)CCCC2`, the Potency is 8.2 µM (active). The result for `CCOC(=O)C1CCCN(C(=O)c2ccc(N(C)C)cc2)CC1` (stereo not drawn) reads “inactive”; that for `Cc1cc(NC(=O)CCC(=O)N(c2cccc(F)c2)C(C(=O)NC2CCCC2)c2ccncc2)no1` (stereo not drawn), “inactive”; that for `CC1(C(=O)NS(=O)(=O)c2cccs2)CCN1C(=O)Cc1ccc(-c2ccccc2)cc1` (stereo not drawn), “inactive”. The result for `OCCCNc1nccc(-c2cc(Nc3cccc(Cl)c3)ncn2)n1` reads “inactive”. Consider `COCCNC(=O)C1C(=O)Nc2ccccc2C(=O)N1c1ccc2c(c1)OCCO2` (stereo not drawn), for which the Potency result was “inactive”.

As to `CCOc1cc(/C=N/NC(=O)c2ccncc2)cc(Br)c1O`, the Potency entry was “inactive”.

On to `O=S1(=O)CC(N2CCC(Cc3ccccc3)CC2)CN1Cc1ccccc1` (stereo not drawn), for which the Potency entry was “inactive”. For `CCCCCCN1CCN(C2CN(Cc3cn(CCCCCC)nn3)S(=O)(=O)C2)CC1` (stereo not drawn), the Potency result is “inactive”.

As to `O=C1NC[C@H](CCCCN2C[C@H](Cc3ccccc3)N(Cc3ccccc3)C(=O)C2=O)N(CCc2ccc(O)cc2)C1=O`, the Potency result is “inactive”. The value for `Cc1nnc(NC(=O)c2ccc3nccnc3c2)s1` was “inactive”; that for `O=C(Nc1cnn(Cc2ccc(Cl)cc2)c1)C1CCCC1` was “inactive”; that for `O=C1CCCC2=C1C(c1ccccc1)n1c(s/c(=C/c3cccc(F)c3)c1=O)=N2` (stereo not drawn) was “inactive”. `Cc1ccc(-c2nc3c(C)cc(Br)cn3c2Cc2ccccc2)cc1`: the Potency result was “inactive”. Turning to `CN(C)c1ccc(C2N(C)C(=O)c3ccccc3N2C)cc1` (stereo not drawn), the Potency entry was “inactive”. Take `CCCCN1C(=O)C(CC(=O)NCc2cccs2)CC(C(=O)N2CCCCCC2)=C1C` (stereo not drawn): the Potency entry was “inactive”. The result for `CCOC(=O)[C@]12CCCC=C1N(Cc1ccc3c(c1)OCO3)C(=O)[C@H](CC(=O)N1CCN(C(=O)c3ccco3)CC1)C2` reads “inactive”; that for `Brc1ccc2c(c1)[C@H]1OCC[C@H]1[C@@H](c1cccs1)N2`, 9.2 µM (active). The result for `COc1ccc(NC(=O)CCNC(=O)Cn2cnc3sc4c(c3c2=O)CCCC4)cc1OC` reads “inactive”; that for `COc1ccc(-c2nn(-c3ccccc3)cc2/C=C\C(=O)N2CCOCC2)cc1[N+](=O)[O-]`, “inactive”. For `CN(C)CCNC(=O)c1cccc(-c2cnc3c(NC=O)cc(-c4cccc(C(F)(F)F)c4)cn23)c1`, the Potency was 18.4 µM (active). With `Cc1c(CN2CCC(CO)(CCOc3ccccc3)CC2)[nH]c2ccc(Cl)cc12`, the Potency is 23.1 µM (active).

As for `OC[C@@H]1CN(Cc2ccc(Cl)cc2)C[C@H](n2cnc3c(NCc4ccncc4)ncnc32)O1`, the Potency result was “inactive”.

For the compound `O=C(NCCCN1CCOCC1)c1cn(-c2ccccc2)nc1-c1ccc(F)cc1`, the Potency result is “inactive”.

On to `CCCCN(C(C)=O)c1ccc2c(c1)C1CC2CCN1Cc1ccccc1` (stereo not drawn), for which the Potency entry is “inactive”. The result for `COC(=O)c1ccc2nc(-c3ccc(C)cc3)c(Cc3ccc(OC)cc3C)n2c1` reads “inactive”.

For `O=[N+]([O-])c1ccc(C(S(=O)(=O)Cc2ccccc2)S(=O)(=O)Cc2ccccc2)cc1`, the Potency entry was “inactive”. The value for `CCN(CC)CCCC(C)n1c2nc(=O)[nH]c(=O)c-2nc2cc(Cl)ccc21` (stereo not drawn) was 16.4 µM (active); that for `COCCNC(=O)c1cc2c(Br)ccc(Br)c2nc1N` was “inactive”.

As for `COC(=O)c1ccc2nc(C3CCCCC3)c(Cc3cccc(F)c3)n2c1`, the Potency entry is “inactive”. As to `COc1cc(C=O)ccc1Oc1nnnn1-c1ccccc1`, the Potency result is “inactive”. Consider `Cc1nc(N2CCN(c3ccccn3)CC2)c2c(C)c(C(=O)Nc3ccc(F)cc3)sc2n1`, for which the Potency entry was “inactive”. Consider `O=C(OC12CC3CC(CC(C3)C1)C2)c1ccc(NCc2cc(O)ccc2O)cc1`, for which the Potency was 23.1 µM (active).
